Records with an inconclusive call do not appear. Activity calls are given as the source filed them. How the source made its calls, unless noted: active means hit-call score of the fitted dose curve at least 0.9, where 1 is the maximum; inactive means score below 0.9.
Legend:
[1] = read-out: Interleukin-8 (IL8), CXCL8 (gene 3576); assay: BSK_3C_IL8: BioMAP Diversity Plus: 3C Assay for Interleukin-8 (IL8) Biomarker Activity (AID 2283020); conditions: primary human endothelial cells (HUVEC); actives raise or lower the signal
Summary of the method: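 Using DMSO-treated wells as the baseline, bidirectional curve fitting was applied to ELISA-measured IL-8 from human umbilical vein endothelial cultures sampled 24 h after compound addition.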

[2] = read-out: Monokine induced gamma interferon (MIG), CXCL9 (gene 4283); assay: BSK_3C_MIG: BioMAP Diversity Plus: 3C Assay for Monokine induced gamma interferon (MIG) Biomarker Activity (AID 2283021); conditions: primary human endothelial cells (HUVEC); actives raise or lower the signal
Summary of the method: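 ELISA-measured MIG in dosed HUVEC 3C cultures at 24 h, analysed by bidirectional fitting with DMSO defining baseline activity.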

[3] = target: human Vitamin D Receptor (VDR), VDR (gene 7421) (UniProt P11473); assay: ATG_VDR_TRANS: Attagene TRANS-FACTORIAL HepG2 Assay for human Vitamin D Receptor (VDR) (AID 2283022; active means hit-call score of the fitted dose curve at least 0.9, where 1 is the maximum)
Summary of the method: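 RT-PCR/capillary electrophoresis read-out of reporter mRNA induction in transiently transfected HepG2; 24 h dosing; chimeric NR-Gal4 (TRANS format); gain-of-signal fit against DMSO baseline.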

[4] = BSK_3C_SRB: Viability Assessment in the BioMAP Diversity Plus: 3C Assay (AID 2283023); conditions: primary human endothelial cells (HUVEC);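 further: fitted both ways against DMSO so a hit may be signal rise or drop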
Summary of the method: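 HUVEC, 24 h post-dose; 10% TCA fix, 0.1% SRB stain, A560 nm. Bidirectional curve fit vs DMSO negative control.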

[5] = read-out: Matrix Metallopeptidase 1 (MMP1), MMP1 (gene 4312); assay: BSK_BE3C_MMP1: BioMAP Diversity Plus: BE3C Assay for Matrix Metallopeptidase 1 (MMP1) Biomarker Activity (AID 2283024); conditions: primary human bronchial epithelial cells; actives raise or lower the signal
Summary of the method: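 In this multiplexed primary-cell system, human bronchial epithelium received chemicals for 24 h before an ELISA for MMP1. Values reflect bidirectional fits normalised to the DMSO baseline.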

[6] = BSK_4H_SRB: Viability Assessment in the BioMAP Diversity Plus: 4H Assay (AID 2283027); conditions: primary human endothelial cells (HUVEC);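 further: cells exposed to compound for 24 h before staining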
Summary of the method: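 Cytotoxicity read-out in primary human endothelial cells: after 24 h compound exposure, cells were TCA-fixed (10%), stained with 0.1% SRB and absorbance taken at 560 nm. Values fitted in both directions relative to DMSO.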

[7] = BSK_BE3C_SRB: Viability Assessment in the BioMAP Diversity Plus: BE3C Assay (AID 2283028); conditions: primary human bronchial epithelial cells
Summary of the method: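 Primary human bronchial epithelium; chemical dosing, 24 h; 10% TCA fix, 0.1% SRB stain, A560; bidirectional fit vs DMSO baseline.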

[8] = read-out: Thrombomodulin, THBD (gene 7056); assay: BSK_3C_Thrombomodulin: BioMAP Diversity Plus: 3C Assay for Thrombomodulin Biomarker Activity (AID 2283029); conditions: primary human endothelial cells (HUVEC); actives raise or lower the signal
Summary of the method: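 In a multiplexed primary-cell system, human umbilical vein endothelium received chemical and was assayed 24 h later for thrombomodulin by ELISA. Parallel cultures were SRB-stained (0.1% SRB after 10% TCA fixation, read at 560 nm) to flag cytotoxicity.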

[9] = read-out: Urokinase-type plasminogen activator receptor (uPAR), PLAUR (gene 5329); assay: BSK_4H_uPAR: BioMAP Diversity Plus: 4H Assay for Urokinase-type plasminogen activator receptor (uPAR) Biomarker Activity (AID 2283030); conditions: primary human endothelial cells (HUVEC); actives raise or lower the signal
Summary of the method: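 HUVEC, 24 h post-dose; uPAR by ELISA; bidirectional fit vs DMSO baseline.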

[10] = read-out: Vascular endothelial growth factor receptor 2 (Homo sapiens) (UniProt P35968); assay: BSK_4H_VEGFRII: BioMAP Diversity Plus: 4H Assay for Vascular endothelial growth factor receptor 2 (VEGFR2) Biomarker Activity (AID 2283031); conditions: primary human endothelial cells (HUVEC); actives raise or lower the signal
Summary of the method: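 HUVEC (human primary), 4H system; 24 h post-dose; VEGFRII by ELISA; bidirectional curve fit vs DMSO baseline; gain or loss of signal scored.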

[11] = read-out: Human Leukocyte Antigen - DR isotype (HLADR), HLA-DRA (gene 3122); assay: BSK_BE3C_HLADR: BioMAP Diversity Plus: BE3C Assay for Human Leukocyte Antigen - DR isotype (HLADR) Biomarker Activity (AID 2283032); conditions: primary human bronchial epithelial cells; actives raise or lower the signal
Summary of the method: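 BioMAP BE3C format: human bronchial epithelium, 24 h compound treatment, ELISA detection of HLA-DR, with bidirectional analysis relative to DMSO.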

[12] = read-out: Vascular cell adhesion molecule 1 (VCAM1), VCAM1 (gene 7412); assay: BSK_4H_VCAM1: BioMAP Diversity Plus: 4H Assay for Vascular cell adhesion molecule 1 (VCAM1) Biomarker Activity (AID 2283033); conditions: primary human endothelial cells (HUVEC); actives raise or lower the signal;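 further: cell-surface VCAM-1 protein measured by ELISA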
Summary of the method: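 In this human endothelial (HUVEC) system, biomarker ELISA was run 24 h after compound addition, and total protein in parallel wells was assessed by SRB at 560 nm; DMSO served as negative control.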

[13] = read-out: Interferon-gamma inducible Protein 10 (IP10), CXCL10 (gene 3627); assay: BSK_BE3C_IP10: BioMAP Diversity Plus: BE3C Assay for Interferon-gamma inducible Protein 10 (IP10) Biomarker Activity (AID 2283034); conditions: primary human bronchial epithelial cells; actives raise or lower the signal
Summary of the method: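 BE3C cells (human bronchial epithelial, primary); 24 h exposure; ELISA for IP-10; DMSO-referenced bidirectional fit.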

[14] = read-out: Monokine induced gamma interferon (MIG), CXCL9 (gene 4283); assay: BSK_BE3C_MIG: BioMAP Diversity Plus: BE3C Assay for Monokine induced gamma interferon (MIG) Biomarker Activity (AID 2283035); conditions: primary human bronchial epithelial cells; actives raise or lower the signal;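 further: MIG protein measured by ELISA in BE3C cultures after 24 h of dosing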
Summary of the method: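 ELISA quantified MIG after 24 h exposure of primary bronchial epithelial cultures, analysed in both directions relative to DMSO. Cytotoxicity tracked in parallel cultures by sulforhodamine B staining.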

[15] = read-out: Plasminogen activator inhibitor-1 (PAI1), SERPINE1 (gene 5054); assay: BSK_BE3C_PAI1: BioMAP Diversity Plus: BE3C Assay for Plasminogen activator inhibitor-1 (PAI1) Biomarker Activity (AID 2283037); conditions: primary human bronchial epithelial cells; actives raise or lower the signal
Summary of the method: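 In this multiplexed primary-cell system, bronchial epithelial cells receive test chemical and are sampled at 24 h. PAI-1 is read by ELISA, with DMSO serving as negative control for bidirectional fitting.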

[16] = read-out: urokinase plasminogen activator (uPA), PLAU (gene 5328); assay: BSK_BE3C_uPA: BioMAP Diversity Plus: BE3C Assay for urokinase plasminogen activator (uPA) Biomarker Activity (AID 2283038); conditions: primary human bronchial epithelial cells; actives raise or lower the signal;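 further: uPA protein level quantified by ELISA in cell cultures; uPA read one day after compound addition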
Summary of the method: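 ELISA read-out of uPA in human lung primary bronchial epithelial cultures, 24 h post-dosing. Gain or loss of signal fitted bidirectionally relative to DMSO baseline; cytotoxicity checked in parallel cultures via SRB total protein stain.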

[17] = read-out: Urokinase-type plasminogen activator receptor (uPAR), PLAUR (gene 5329); assay: BSK_BE3C_uPAR: BioMAP Diversity Plus: BE3C Assay for Urokinase-type plasminogen activator receptor (uPAR) Biomarker Activity (AID 2283039); conditions: primary human bronchial epithelial cells; actives raise or lower the signal;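 further: uPAR protein level measured by ELISA on the cells; cells exposed to compound for one day before measurement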
Summary of the method: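 Chemically treated human bronchial epithelial cells (lung primary) are assayed for uPAR by ELISA after 24 h, with data fitted in both directions using DMSO as negative control.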

[18] = BSK_3C_Vis: BioMAP Diversity Plus: 3C Assay for Morphology Visualization (AID 2283025); conditions: primary human endothelial cells (HUVEC);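 further: fitted both ways so gain or loss versus DMSO counts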;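 on AC50: light microscopy image of cell morphology used as background control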
Summary of the method: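 Light-microscopy morphology readout, 24 h exposure, human primary umbilical vein endothelium; analysed relative to DMSO with bidirectional fitting.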

[19] = read-out: Pselectin, SELP (gene 6403); assay: BSK_4H_Pselectin: BioMAP Diversity Plus: 4H Assay for Pselectin Biomarker Activity (AID 2283026); conditions: primary human endothelial cells (HUVEC); actives raise or lower the signal
Summary of the method: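 Bidirectional fits against DMSO gave the endpoint. Cells: primary human umbilical vein endothelium, chemical-treated for 24 h before ELISA detection of P-selectin.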

[20] = read-out: Transforming growth factor beta 1 (TGFb1), TGFB1 (gene 7040); assay: BSK_BE3C_TGFb1: BioMAP Diversity Plus: BE3C Assay for Transforming growth factor beta 1 (TGFb1) Biomarker Activity (AID 2283036;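 further: TGF-b1 protein level measured by ELISA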); conditions: primary human bronchial epithelial cells; actives raise or lower the signal
Summary of the method: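 TGF-b1 measured via ELISA, 24 h after chemical dosing of human bronchial epithelial cells (BE3C). Overt cytotoxicity assessed in parallel by SRB (0.1%, TCA-fixed, 560 nm); analysis bidirectional relative to DMSO.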

Measured: AC50

Sequence of human Vitamin D Receptor (VDR), VDR (gene 7421) (P11473 whole entry, looked up, the tested form may be a part): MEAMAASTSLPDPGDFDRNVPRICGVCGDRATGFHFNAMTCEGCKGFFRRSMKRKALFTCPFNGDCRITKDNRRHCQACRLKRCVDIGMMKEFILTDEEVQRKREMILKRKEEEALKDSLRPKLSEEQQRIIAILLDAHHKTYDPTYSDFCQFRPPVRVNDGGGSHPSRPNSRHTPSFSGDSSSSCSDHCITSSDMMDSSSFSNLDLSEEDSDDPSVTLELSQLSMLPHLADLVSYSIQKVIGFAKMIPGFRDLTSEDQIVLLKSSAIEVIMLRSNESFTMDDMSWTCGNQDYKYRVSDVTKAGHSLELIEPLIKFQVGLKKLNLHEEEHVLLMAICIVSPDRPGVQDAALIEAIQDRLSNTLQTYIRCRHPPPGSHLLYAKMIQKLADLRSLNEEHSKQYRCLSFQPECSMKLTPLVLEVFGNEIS

OC(O)C(F)(F)C(F)(F)F
inactive: [1] | [2] | [3] | [4] | [5] | [6] | [7] | [8] | [9] | [10] | [11] | [12] | [13] | [14] | [15] | [16] | [17]

Nc1cc([N+](=O)[O-])cc(Cl)c1O
inactive: [1] | [2] | [4] | [5] | [18] | [19] | [6] | [7] | [8] | [9] | [10] | [11] | [12] | [14] | [20] | [15] | [16] | [17]
active: [13] 3.97 µM

CCN(CC)c1ccc2c(c1)Oc1cc(N(CC)CC)ccc1C21OC(=O)c2ccccc21
active: [1] 4.05 µM | [4] 5.74 µM | [18] 19.9 µM | [13] 1.98 µM
inactive: [2] | [5] | [6] | [8] | [9] | [10] | [11] | [12] | [14] | [20] | [15] | [16] | [17]

CN(C(=O)C(F)(F)C(F)(F)C(F)(F)F)[Si](C)(C)C
inactive: [1] | [2] | [3] | [4] | [5] | [6] | [7] | [8] | [9] | [10] | [11] | [12] | [13] | [14] | [15] | [16] | [17]

Reference: PubChem BioAssay (EPA / NIEHS)
